In PubChem BioAssay (Tox21):
Inconclusive results are not listed. Activity calls are given as the source filed them. Calls come from the whole dose curve; as a rule, active = well fitted curve in the direction sought with a large enough effect in the repeat runs; inconclusive = weak or mixed curves; inactive = no such curve, though single readings can be large; an effect the other way counts as inactive or inconclusive.

Columns and labels:
[1] = qHTS RealTime-Glo MT Cell Viability Assay in HepG2 cells - 40 hour (AID 1224870); note: nearly all actives have a fitted effect of over 50% in size
In short: (§1)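 Real-time viability: cells seeded at 600 per well together with NanoLuc and cell-permeant prosubstrate, compounds added after 5 h incubation. Luminescence tracked at 0, 8, 16, 24, 32 and 40 h of exposure.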

[2] = A CellTox Green Cytotoxicity Assay to monitor cytotoxicity in HEK293 cells - 40 hour (AID 1224871); note: nearly all actives have a fitted effect of over 45% in size
In short: (§2)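 Read-out: fluorescence of a cell-impermeant cyanine dye staining DNA of dead cells, proportional to cytotoxicity. HEK293, 600 cells/well with reagent, compound (23 nL DMSO) added after 5 h; reads at 0, 8, 16, 24, 32, 40 h.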

[3] = qHTS RealTime-Glo MT Cell Viability Assay in HEK293 cells - 16 hour (AID 1224872); note: top concentration of the series differs between compounds; nearly all actives have a fitted effect of over 50% in size
In short: (§3)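 Nonlytic real-time viability readout: viable cells convert prosubstrate to NanoLuc substrate, giving luminescence proportional to live cell number. HEK293, 600 cells/well, compound added after 5 h, continuous culture at 37 C.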

[4] = qHTS RealTime-Glo MT Cell Viability Assay in HepG2 cells - 8 hour (AID 1224873); note: nearly all actives have a fitted effect of over 55% in size
In short: as §1

[5] = qHTS RealTime-Glo MT Cell Viability Assay in HEK293 cells - 40 hour (AID 1224874); conditions: RealTime-Glo luminescence; max response: stronger effect = lower value; note: nearly all actives have a fitted effect of over 50% in size
In short: (§4)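 Luminescence readout at each listed time point; HEK293, 600 cells/well, RealTime-Glo MT reagent added with cells; compounds pinned (23 nL in DMSO) after 5 h at 37 C; continuous culture at 37 C.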

[6] = A CellTox Green Cytotoxicity Assay to monitor cytotoxicity in HEK293 cells - 24 hour (AID 1224875); note: series mostly up to about 77 µM; nearly all actives have a fitted effect of over 45% in size
In short: as §2

[7] = A CellTox Green Cytotoxicity Assay to monitor cytotoxicity in HepG2 cells - 24 hour (AID 1224878); note: nearly all actives have a fitted effect of over 45% in size
In short: (§5)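 HepG2, 600 cells/well premixed w/ CellTox Green; 5 h settle, 37 C/5% CO2; pintool cpd add (DMSO); 37 C, 40 h; fluorescence read at 0, 8, 16, 24, 32, 40 h.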

[8] = A CellTox Green Cytotoxicity Assay to monitor cytotoxicity in HepG2 cells - 40 hour (AID 1224879); note: nearly all actives have a fitted effect of over 40% in size
In short: as §5

[9] = qHTS RealTime-Glo MT Cell Viability Assay in HEK293 cells - 0 hour (AID 1224880); note: top concentration of the series differs between compounds; nearly all actives have a fitted effect of over 45% in size
In short: as §4

[10] = A CellTox Green Cytotoxicity Assay to monitor cytotoxicity in HEK293 cells - 32 hour (AID 1224881); note: nearly all actives have a fitted effect of over 40% in size
In short: as §2

[11] = A CellTox Green Cytotoxicity Assay to monitor cytotoxicity in HepG2 cells - 0 hour (AID 1224882); note: nearly all actives have a fitted effect of over 35% in size
In short: as §5

[12] = A CellTox Green Cytotoxicity Assay to monitor cytotoxicity in HepG2 cells - 32 hour (AID 1224883); note: nearly all actives have a fitted effect of over 50% in size
In short: as §5

[13] = A CellTox Green Cytotoxicity Assay to monitor cytotoxicity in HEK293 cells - 8 hour (AID 1224884); note: nearly all actives have a fitted effect of over 35% in size
In short: as §2

[14] = qHTS RealTime-Glo MT Cell Viability Assay in HepG2 cells - 16 hour (AID 1224885); note: nearly all actives have a fitted effect of over 50% in size
In short: (§6)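 Luminescence read-out: viable HepG2 cells reduce a prosubstrate to a NanoLuc substrate, giving a signal proportional to live cell number. Reads taken at 0, 8, 16, 24, 32 and 40 h of compound exposure at 37 C.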

[15] = qHTS RealTime-Glo MT Cell Viability Assay in HEK293 cells - 24 hour (AID 1224886)
In short: as §3

[16] = qHTS RealTime-Glo MT Cell Viability Assay in HEK293 cells - 8 hour (AID 1224887)
In short: as §4

[17] = A CellTox Green Cytotoxicity Assay to monitor cytotoxicity in HEK293 cells - 16 hour (AID 1224888); note: nearly all actives have a fitted effect of over 35% in size
In short: as §2

[18] = qHTS RealTime-Glo MT Cell Viability Assay in HepG2 cells - 0 hour (AID 1224889); note: nearly all actives have a fitted effect of over 50% in size
In short: as §6

[19] = A CellTox Green Cytotoxicity Assay to monitor cytotoxicity in HepG2 cells - 16 hour (AID 1224876); note: nearly all actives have a fitted effect of over 45% in size
In short: as §5

[20] = qHTS RealTime-Glo MT Cell Viability Assay in HepG2 cells - 32 hour (AID 1224877); note: nearly all actives have a fitted effect of over 55% in size
In short: as §6
% is set by controls: 0 for no effect and ±100 for the full control effect.

C=C(C)C(=O)OCCN(CC)CC
inactive: outcome [1] | Potency [2] | Potency [3] | outcome [4] | max response [5] 2.31% | outcome [6] | outcome [7] | Potency [8] | Potency [9] | Potency [10] | outcome [11] | Potency [12] | Potency [13] | outcome [14] | Potency [15] | Potency [16] | outcome [17] | Potency [18]

Cc1ccc2c(c1)OCC(=O)CO2
inactive: outcome [1] | Potency [2] | Potency [3] | outcome [4] | max response [5] -8.18% | outcome [6] | outcome [7] | Potency [8] | Potency [9] | Potency [10] | outcome [11] | Potency [12] | Potency [13] | outcome [14] | Potency [15] | Potency [16] | outcome [17] | Potency [18]

C[C@@H]1O[C@@H](O[C@@H]2[C@@H](O)[C@H](OCCc3ccc(O)c(O)c3)O[C@H](CO[C@@H]3O[C@H](CO)[C@@H](O)[C@H](O)[C@H]3O)[C@H]2OC(=O)/C=C/c2ccc(O)c(O)c2)[C@H](O)[C@H](O)[C@H]1O
inactive: outcome [1] | Potency [2] | Potency [3] | outcome [4] | max response [5] -18.6% | outcome [6] | outcome [19] | outcome [7] | Potency [9] | Potency [10] | outcome [11] | Potency [13] | outcome [14] | Potency [15] | Potency [16] | outcome [17] | Potency [18]

C=CC(OCC)OCC
inactive: outcome [1] | Potency [2] | Potency [3] | outcome [4] | max response [5] 8.05% | outcome [6] | outcome [19] | outcome [7] | Potency [8] | Potency [9] | Potency [10] | outcome [11] | Potency [12] | Potency [13] | outcome [14] | Potency [15] | Potency [16] | outcome [17] | Potency [18]

O=S(O)(O)=S
inactive: activity change, negative = cytotoxic [1] 5.36% [at 6.97 µM] | cytotoxicity increase [2] -0.26% [at 6.97 µM] | activity change, negative = cytotoxicity [3] 0.498% [at 6.97 µM] | viability change, negative = cytotoxic [4] 0.222% [at 6.97 µM] | max response [5] 0.994% | activity change [6] -0.341% [at 6.97 µM] | activity change, negative = cytotoxic [20] 5.2% [at 6.97 µM] | cytotoxicity [7] -1.5% [at 6.97 µM] | cytotoxicity increase [8] -1.37% [at 6.97 µM] | cytotoxicity increase [10] -0.289% [at 6.97 µM] | cytotoxicity [11] 8.46% [at 6.97 µM] | cytotoxicity increase [12] 0.202% [at 6.97 µM] | cytotoxicity increase [13] -1.12% [at 6.97 µM] | activity change, negative = cytotoxic [14] 1% [at 6.97 µM] | activity change, negative = cytotoxicity [15] 1.38% [at 6.97 µM] | activity change, negative = cytotoxicity [16] 0.371% [at 6.97 µM] | activity change [17] -0.887% [at 6.97 µM] | activity change, negative = cytotoxicity [18] -0.126% [at 6.97 µM]

CCCCOC(=O)c1ccccc1
inactive: outcome [1] | Potency [2] | Potency [3] | outcome [4] | max response [5] 4.16% | outcome [6] | outcome [7] | Potency [8] | Potency [9] | Potency [10] | outcome [11] | Potency [12] | Potency [13] | outcome [14] | Potency [15] | Potency [16] | outcome [17] | Potency [18]

CC(C)(C)c1cc(CCC(=O)NN)cc(C(C)(C)C)c1O
inactive: outcome [1] | Potency [2] | Potency [3] | outcome [4] | max response [5] -14% | outcome [6] | outcome [19] | Potency [9] | Potency [10] | outcome [11] | Potency [13] | outcome [14] | Potency [15] | Potency [16] | outcome [17] | Potency [18]

CN(C)CCOCCO
inactive: outcome [1] | Potency [2] | Potency [3] | outcome [4] | max response [5] -8.11% | outcome [6] | outcome [20] | outcome [7] | Potency [8] | Potency [9] | Potency [10] | outcome [11] | Potency [12] | Potency [13] | outcome [14] | Potency [15] | Potency [16] | outcome [17] | Potency [18]

C=COCCOCCOCCOC=C
inactive: outcome [1] | Potency [2] | Potency [3] | outcome [4] | max response [5] 1.1% | outcome [6] | outcome [20] | outcome [7] | Potency [8] | Potency [9] | Potency [10] | outcome [11] | Potency [12] | Potency [13] | outcome [14] | Potency [15] | Potency [16] | outcome [17] | Potency [18]

CC(C)=O
inactive: outcome [1] | Potency [2] | Potency [3] | outcome [4] | max response [5] 0.384% | outcome [6] | outcome [19] | outcome [7] | Potency [8] | Potency [10] | outcome [11] | Potency [12] | Potency [13] | outcome [14] | Potency [15] | Potency [16] | outcome [17] | Potency [18]

CN=C(NC#N)Nc1ccc(C2=NNC(=O)CC2C)cc1 (centres undefined)
inactive: outcome [1] | Potency [2] | Potency [3] | outcome [4] | max response [5] 11.7% | outcome [6] | outcome [20] | outcome [7] | Potency [8] | Potency [10] | outcome [11] | Potency [12] | Potency [13] | outcome [14] | Potency [15] | Potency [16] | outcome [17] | Potency [18]

Nc1ccc2cc(S(=O)(=O)O)cc(O)c2c1
inactive: outcome [1] | Potency [2] | Potency [3] | outcome [4] | max response [5] 0.478% | outcome [6] | outcome [20] | outcome [7] | Potency [8] | Potency [10] | outcome [11] | Potency [12] | Potency [13] | outcome [14] | Potency [15] | Potency [16] | outcome [17] | Potency [18]

OCCN(CCO)c1cccc(Cl)c1
inactive: outcome [1] | Potency [2] | Potency [3] | outcome [4] | max response [5] 0.212% | outcome [6] | outcome [20] | outcome [7] | Potency [8] | Potency [9] | Potency [10] | outcome [11] | Potency [12] | Potency [13] | outcome [14] | Potency [15] | Potency [16] | outcome [17] | Potency [18]

CCOCCOCCOCC
inactive: outcome [1] | Potency [2] | Potency [3] | outcome [4] | outcome [6] | outcome [19] | outcome [20] | outcome [7] | Potency [8] | Potency [9] | Potency [10] | outcome [11] | Potency [12] | Potency [13] | outcome [14] | Potency [15] | Potency [16] | outcome [17] | Potency [18]
